In all, about 39,000 compounds went through this assay and about 3,300 (8.5%) were called active. The sample holds actives, similar compounds and a random draw of the others, so the mix is not that of the screen.

The subject of the assay is HepG2. Briefly: cytotoxicity call (relative viability < 0.9). Particulars: 10 µM.
As to `CC1(C)CC[C@]2(C(=O)O[C@@H]3O[C@H](CO)[C@@H](O)[C@H](O)[C@H]3O)CC[C@]3(C)C(=CC[C@H]4[C@@]5(C)CC[C@@H](O[C@@H]6O[C@H](C(=O)O)[C@@H](O[C@@H]7OC[C@@H](O)[C@H](O)[C@H]7O)[C@H](O[C@@H]7OC[C@](O)(CO)[C@H]7O)[C@H]6O)C(C)(C)[C@@H]5CC[C@]43C)[C@@H]2C1`, the cytotoxicity call is “inactive”.
In the case of `C[C@@H]1CCCCO[C@@H](CN(C)C(=O)Nc2ccc(C(F)(F)F)cc2)[C@@H](C)CN([C@H](C)CO)C(=O)c2cc(NS(=O)(=O)c3cccs3)ccc2O1` it was “inactive”; in that of `C[C@@H]1CN([C@@H](C)CO)C(=O)c2cc(NC(=O)Nc3ccccc3)ccc2O[C@@H](C)C/C=C\CO[C@H]1CN(C)S(=O)(=O)c1ccc(F)cc1`, “inactive”; in that of `COc1ccc([Si](C)(C)[C@@H]2[C@@H](CC(=O)N(CCO)Cc3ccccc3)O[C@]3(C(=O)N(C)c4c(Br)cc(C)cc43)[C@H]2C)cc1`, “inactive”.
Next, `CCC[C@@H](N[C@H]1CCS(=O)(=O)C1)C(=O)O`: “inactive”; `Cc1cccc(C)c1NC(=O)C1CCCCN1C.Cl` (stereo unspecified): “inactive”; `C[C@H](CO)N1C[C@H](C)[C@@H](CN(C)Cc2ccc(C(F)(F)F)cc2)Oc2ccc(NC(=O)Nc3cccc4ccccc34)cc2CC1=O`: “inactive”.
Next, `O=C(C[C@H]1C=C[C@@H](NC(=O)c2ccc(F)cc2)[C@@H](CO)O1)NCc1ccncn1`: “inactive”; `Cc1ccc(S(=O)(=O)N(C)C[C@@H]2OCCCC[C@@H](C)Oc3ccc(NC(=O)Nc4ccc(F)cc4)cc3C(=O)N([C@@H](C)CO)C[C@@H]2C)cc1`: “inactive”; `COCCCOc1ccnc(CS(=O)c2nc3ccccc3[n-]2)c1C.[Na+]` (stereo unspecified): “inactive”.
Take `O=C(NO)c1cn(-c2ccc(C[C@H]3C(=O)O[C@@H](Cc4ccccc4)[C@H]4[C@@H]5C=CCCC=C5CN43)cc2)nn1`: the cytotoxicity call is “active”.
In the case of `Nc1nc(=O)c2ncn(CCC(CO)CO)c2[nH]1` it was “inactive”; in that of `CCn1c(Cl)nc2c1c(=O)n(C)c(=O)n2C`, “inactive”; in that of `C[C@H]1CN([C@@H](C)CO)C(=O)Cc2cc(NC(=O)Nc3ccc4c(c3)OCO4)ccc2O[C@@H]1CN(C)S(C)(=O)=O`, “inactive”.
In the case of `COc1ccc(CN(C)C[C@@H]2Oc3ccc(NC(=O)Nc4ccc(C(F)(F)F)cc4)cc3C(=O)N([C@@H](C)CO)C[C@@H]2C)cc1` it was “active”; in that of `C[C@@H]1CCCCO[C@@H](CN(C)S(=O)(=O)c2ccccc2)[C@H](C)CN([C@@H](C)CO)C(=O)c2cc(NC(=O)C3CCCCC3)ccc2O1`, “inactive”.

The values are drawn from the antibiotic and cytotoxicity screens of Wong et al. (2023).
